Here are results for 86 compounds from article PMC4336329 (PLoS ONE, 2015).

Out of some 310,000 compounds screened, about 14,000 (4.5%) showed an effect of 50% or more. Effects have a minus sign here. Shown is part of a subset that was picked to be rich in strong results.
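Further: peak tail current of the secondary pulse compared with the same well before compound.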

This assay deals with human ether-à-go-go-related gene (hERG) potassium channel (human, UniProt Q12809). As to the kind of experiment: primary screen, population patch clamp on CHO cells stably expressing hERG; higher = less effect of the substance.
Sequence of human ether-à-go-go-related gene (hERG) potassium channel (Q12809 whole entry, looked up): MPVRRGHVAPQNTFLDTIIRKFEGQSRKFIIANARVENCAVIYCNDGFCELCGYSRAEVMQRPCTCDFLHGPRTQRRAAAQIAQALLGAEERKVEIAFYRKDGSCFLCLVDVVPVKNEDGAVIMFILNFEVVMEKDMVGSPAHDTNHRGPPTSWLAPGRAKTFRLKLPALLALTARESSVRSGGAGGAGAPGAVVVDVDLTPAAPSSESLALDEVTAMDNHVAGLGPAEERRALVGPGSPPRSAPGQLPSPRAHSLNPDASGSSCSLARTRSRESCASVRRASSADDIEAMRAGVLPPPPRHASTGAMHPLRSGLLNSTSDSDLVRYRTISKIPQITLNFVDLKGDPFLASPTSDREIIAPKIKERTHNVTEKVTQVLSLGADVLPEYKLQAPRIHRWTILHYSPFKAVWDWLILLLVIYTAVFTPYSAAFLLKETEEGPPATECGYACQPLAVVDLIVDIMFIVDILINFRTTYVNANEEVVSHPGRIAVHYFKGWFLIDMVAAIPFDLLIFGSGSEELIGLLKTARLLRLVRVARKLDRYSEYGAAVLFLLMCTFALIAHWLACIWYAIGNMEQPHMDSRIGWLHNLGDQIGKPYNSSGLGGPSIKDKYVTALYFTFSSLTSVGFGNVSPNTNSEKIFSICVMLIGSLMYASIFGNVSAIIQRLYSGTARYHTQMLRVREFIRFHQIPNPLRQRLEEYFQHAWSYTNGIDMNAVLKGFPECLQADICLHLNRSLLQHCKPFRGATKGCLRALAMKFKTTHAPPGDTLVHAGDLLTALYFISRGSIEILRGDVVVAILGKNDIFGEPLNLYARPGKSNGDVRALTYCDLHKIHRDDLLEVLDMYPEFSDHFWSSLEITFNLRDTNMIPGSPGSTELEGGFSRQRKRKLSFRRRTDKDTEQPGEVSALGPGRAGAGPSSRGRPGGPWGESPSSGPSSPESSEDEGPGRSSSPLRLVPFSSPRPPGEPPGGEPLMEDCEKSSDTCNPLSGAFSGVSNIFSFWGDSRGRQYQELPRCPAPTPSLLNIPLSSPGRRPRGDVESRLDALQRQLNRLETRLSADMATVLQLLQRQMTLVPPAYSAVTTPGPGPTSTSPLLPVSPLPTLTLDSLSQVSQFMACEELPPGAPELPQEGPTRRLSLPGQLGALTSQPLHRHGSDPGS
As to `Cc1sc2ncnc(N3CCN(S(=O)(=O)c4ccc(Br)cc4)CC3)c2c1C`, the “hERG current change (%, negative = inhibition) at 10uM” value is on record as -47.5%.
Next, `COc1ccc(S(=O)(=O)N2CCC3(CC2)CC(=O)c2ccccc2O3)cc1OC`: 11.6%; `O=C(OCC(=O)N1CCCC1=O)c1cc(S(=O)(=O)N2CCOCC2)ccc1F`: -22.5%; `O=C(NC1CCCCC1)C(c1ccncc1)N(Cc1ccc(F)cc1)C(=O)c1ccccn1` (centres unmarked): -5.49%.
In the case of `Br.N=c1n(CC(=O)c2cccs2)c2ccccc2n1Cc1ccccc1`, the “hERG current change (%, negative = inhibition) at 10uM” value was -48%.
Next, `CCc1c(C)nc2c(C)cccc2c1SCCC#N`: 17.7%.
Next, `COc1ccc(C(=O)Nc2cc(C)c3c(=O)oc4ccccc4c3n2)cc1`: 7.49%.
Turning to `O=C(NNc1ccc(Cl)cc1)C1CCC1`, the “hERG current change (%, negative = inhibition) at 10uM” value was 16.6%.
For the compound `Cc1cccc(OCC(O)Cn2c(NCc3cccnc3)nc3c2c(=O)[nH]c(=O)n3C)c1` (centres unmarked), the “hERG current change (%, negative = inhibition) at 10uM” value is on record as -9.46%.
Take `Cc1n[nH]c(C)c1S(=O)(=O)N(C)Cc1ccco1`: the “hERG current change (%, negative = inhibition) at 10uM” value is given as 2.13%.
With `Cc1[nH]n(-c2ccccc2)c(=O)c1/C=N/NC(=O)c1ccccc1F` the figure was 2.32%; with `CCOc1ccc(C(C)=O)cc1CN1C(=O)NC2(CCCCCC2)C1=O`, 3.83%.
In the case of `Cc1ccc(CN2CCC(n3nccc3NC(=O)CCOc3ccccc3)CC2)cc1C`, the “hERG current change (%, negative = inhibition) at 10uM” value is given as -48.2%.
For `CC[n+]1c(SC)ccc2cc(OC)ccc21.[O-][Cl+3]([O-])([O-])[O-]`, the “hERG current change (%, negative = inhibition) at 10uM” value was -10.6%.
Next, `Cc1cc(C)cc(NC(=O)C(c2ccccc2)N2CCN(CC(=O)NC3CC3)CC2)c1` (centres unmarked): -28.3%.
Consider `O=C(c1ccc2c(=O)n3c(nc2c1)CCCCC3)N1CCN(Cc2ccccc2)CC1`, for which the “hERG current change (%, negative = inhibition) at 10uM” value is -2.69%.
As for `CC(=O)Nc1ccc(OCC(O)CN2CCN(c3cccc(Cl)c3)CC2)cc1` (centres unmarked), the “hERG current change (%, negative = inhibition) at 10uM” value is on record as -25.2%.
In the case of `CCN(CC(=O)NCc1cccs1)C(=O)COc1ccc(C(N)=O)cc1`, the “hERG current change (%, negative = inhibition) at 10uM” value turned out to be 6.69%.
Next, `O=C1CCN(Cc2nnnn2CC2CCCO2)c2ccccc2N1` (centres unmarked): 2.18%; `Cc1ccc(S(=O)(=O)N(C)CCCC(=O)Nc2cccc3ccccc23)cc1`: -28.1%; `O=C(NC1CCN(Cc2ccccc2)CC1)C1CCN(S(=O)(=O)c2ccc(Cl)cc2)CC1`: -73.2%.
With `COc1cccc(/C=N/NC(=O)CN2CC(c3ccccc3)CC2=O)c1O` (centres unmarked), the “hERG current change (%, negative = inhibition) at 10uM” value was -9.13%.
Consider `COc1ccc(NC(=O)CN(C)CCOc2ccc(Cl)cc2)cc1OC.O=C(O)C(=O)O`, for which the “hERG current change (%, negative = inhibition) at 10uM” value is listed as -17.4%.
`O=C(CSc1ncn[nH]1)Nc1cccc(S(=O)(=O)N2CCCCCC2)c1`: the “hERG current change (%, negative = inhibition) at 10uM” value is -77.1%.
As to `COc1ccc(N2CCN(CCNC(=O)Nc3ccc(C)c(Cl)c3)CC2)cc1`, the “hERG current change (%, negative = inhibition) at 10uM” value is 15.9%.
As to `COc1ccc(-c2nc3n(n2)C(c2cccnc2)C(C(N)=O)=C(C)N3)cc1` (centres unmarked), the “hERG current change (%, negative = inhibition) at 10uM” value was found to be -17.3%.
`Cc1ccc(C(=O)Nc2ccccc2N2CCN(C(=O)C(C)C)CC2)cc1C`: the “hERG current change (%, negative = inhibition) at 10uM” value is -18.7%.
In the case of `Cc1cccc(NS(=O)(=O)c2ccc(C(=O)NCCCN3CCCC3=O)cc2)c1C`, the “hERG current change (%, negative = inhibition) at 10uM” value is reported as 4.04%.
Next, `Cc1ccc(S(=O)(=O)NCCC(=O)OCC(=O)Nc2ccccc2Cl)cc1`: -10.5%.
Take `Cc1csc(NC(=O)c2ccc(Cl)cc2[N+](=O)[O-])n1`: the “hERG current change (%, negative = inhibition) at 10uM” value is recorded as -64.8%.
Consider `COc1ccccc1N1CCN(CCc2ccccc2)CC1`, for which the “hERG current change (%, negative = inhibition) at 10uM” value is recorded as -59.4%.
Consider `O=C(NCCCn1ccnc1)/C(=C/c1ccc(Cl)cc1)NC(=O)c1ccccc1`, for which the “hERG current change (%, negative = inhibition) at 10uM” value is -74.7%.
Next, `COc1cccc2c3c(c(C)nc12)CC(C)O3` (centres unmarked): -21.9%; `O=C1CC(c2cc(-c3ccccc3)no2)C1`: -9.96%.
Next, `Cc1ccc(NC(=O)CSc2nc3ccccc3c(=O)n2CCCC(=O)N2CCCC2)cc1`: -44.5%.
Next, `O=C(NC1CC(=O)N(c2ccc(Cl)cc2)C1)C1CC1` (centres unmarked): -18.2%; `COc1ccc(C(=O)NNC(=O)CCn2nnc(-c3ccc(Cl)cc3)n2)cc1OC`: 19%; `Cc1ccccc1OCC(=O)Nc1ccc(N2CCN(C(=O)C(C)C)CC2)c(Cl)c1`: -31.2%.
In the case of `O=C(NCCN1CCOCC1)c1cc2ccccc2oc1=O`, the “hERG current change (%, negative = inhibition) at 10uM” value was -1.87%.
Consider `Cc1cc(C)c(C(=O)N(C)C2CCCN(Cc3ccccc3F)C2)o1` (centres unmarked), for which the “hERG current change (%, negative = inhibition) at 10uM” value was -0.652%.
Regarding `O=C(NCCO)/C(=C\c1ccco1)NC(=O)c1ccco1`, the “hERG current change (%, negative = inhibition) at 10uM” value came to 1.44%.
Regarding `COc1ccccc1N1CCN(CCCNc2c(C)c(=O)n(C)c(=O)n2C)CC1`, the “hERG current change (%, negative = inhibition) at 10uM” value is -5.42%.
Regarding `Cc1ccc(-c2cc(C(F)(F)F)n3ncc(C(=O)N4CCCCC4c4cccnc4)c3n2)cc1` (centres unmarked), the “hERG current change (%, negative = inhibition) at 10uM” value is given as 4.63%.
As for `O=C(CCC1N=C2c3ccccc3N=C(SCc3cccc(Cl)c3)N2C1=O)NCc1ccco1` (centres unmarked), the “hERG current change (%, negative = inhibition) at 10uM” value was -42.2%.
Regarding `O=C(CCCN1C(=O)c2ccccc2C1=O)Nc1ccc(S(=O)(=O)N2CCCCC2)cc1`, the “hERG current change (%, negative = inhibition) at 10uM” value was -28.8%.
Turning to `COC(=O)c1noc(-c2ccc(C)cc2)n1`, the “hERG current change (%, negative = inhibition) at 10uM” value is -3.95%.
On to `N#C/C(=C\c1cccc(OCC(=O)O)c1)c1nc2ccccc2[nH]1`, for which the “hERG current change (%, negative = inhibition) at 10uM” value was found to be 19.6%.
Next, `COc1ccc(/C=c2\sc3nc(=O)c(C)nn3c2=O)c(OC)c1`: 23%; `O=C(Nc1ccc(Cl)cc1Cl)N1CCN(c2ncccn2)CC1`: -21.1%; `CCOc1ccc2nc(NC(=O)c3ccccn3)sc2c1`: 6.42%.
In the case of `Cn1c(O)c(C=NCCN2CCN(C(=O)Nc3ccccc3)CC2)c(=O)n(C)c1=O`, the “hERG current change (%, negative = inhibition) at 10uM” value is given as 13.1%.
As for `COc1cccc(C(=O)C2CCCN(Cc3cn(CC(N)=O)c4ccccc34)C2)c1` (centres unmarked), the “hERG current change (%, negative = inhibition) at 10uM” value is reported as -53%.
In the case of `COc1ccc(Nc2ccc(C(N)=O)cc2[N+](=O)[O-])cc1`, the “hERG current change (%, negative = inhibition) at 10uM” value is reported as 7.18%.
Next, `O=C1c2ccccc2C(=O)N1CCSc1nnc(-c2ccco2)n1Cc1ccccc1`: -72.8%; `Cc1ccc(S(=O)(=O)NNC(=O)c2cccs2)c(C)c1`: 14.4%.
With `COc1ccc(C(=O)C2CCCN(Cc3ccsc3)C2)cc1OC` (centres unmarked) the figure was -73.8%.
With `COC(=O)c1sccc1NC(=O)Nc1cc(OC)ccc1OC` the figure was -57.4%; with `O=C(Nc1ccc(Cl)c(S(=O)(=O)N2CCOCC2)c1)c1ccc2c(c1)OCCO2`, 12.6%.
As to `CN(C)N1C(=O)CC(N2CCCCC2)C1=O` (centres unmarked), the “hERG current change (%, negative = inhibition) at 10uM” value turned out to be 6.08%.
Consider `N#CSCC(=O)c1cccc2ccccc12`, for which the “hERG current change (%, negative = inhibition) at 10uM” value is on record as -24.8%.
In the case of `O=C(Nc1cccc(C(=O)N2CCOCC2)c1)c1ccccc1Cl`, the “hERG current change (%, negative = inhibition) at 10uM” value was determined as -17%.
With `COc1ccc(C)cc1NC(=O)C(C)N1CCOCC1.Cl` (centres unmarked), the “hERG current change (%, negative = inhibition) at 10uM” value is 9.06%.
With `CCCc1nc(Nc2nc3ccccc3o2)nc(C)c1C(=O)OCC` the figure was -18.3%; with `CCCCn1c(CN2CCN(C(=O)c3ccco3)CC2)nc2c1c(=O)n(C)c(=O)n2C`, -34.1%; with `COc1ccc(Nc2ncccc2C(=O)Nc2ccccc2)cc1`, -9.63%.
As for `NS(=O)(=O)c1c(Sc2ccccc2C(=O)O)ccc2ccccc12`, the “hERG current change (%, negative = inhibition) at 10uM” value was 28.4%.
Turning to `Cc1ccccc1-c1ccc(/C=C2/SC(N3CCOCC3)=NC2=O)o1`, the “hERG current change (%, negative = inhibition) at 10uM” value was determined as -15.9%.
Consider `COc1ccc(OCCN2CCN(C(=O)c3ccc(OC)c(OC)c3)CC2)cc1`, for which the “hERG current change (%, negative = inhibition) at 10uM” value is recorded as -58.8%.
Consider `COc1ccc(NC(=O)O/N=C/c2ccccc2)cc1`, for which the “hERG current change (%, negative = inhibition) at 10uM” value is recorded as -2.52%.
Next, `COc1ccc(NS(=O)(=O)c2ccc(NC(=S)NC(=O)/C=C/c3ccccc3)cc2)nn1`: -3.33%; `O=c1c2ccccc2c(=O)n(-c2ccccc2)n1CCCCBr`: -63.5%.
For `CN(C)S(=O)(=O)c1ccc2c(c1)Cc1cc(S(=O)(=O)N(C)C)ccc1-2`, the “hERG current change (%, negative = inhibition) at 10uM” value came out at 20.1%.
On to `CSc1ccc(COC(=O)CCS(=O)(=O)c2ccc(C)cc2)cc1`, for which the “hERG current change (%, negative = inhibition) at 10uM” value is -9.83%.
Regarding `O=C(OCC1OC(n2cc(Br)c(=O)[nH]c2=O)C(Br)C1O)c1ccccc1` (centres unmarked), the “hERG current change (%, negative = inhibition) at 10uM” value is reported as 8.3%.
`OC(CN1C2=NCCN2c2ccccc21)c1ccc(Br)cc1` (centres unmarked): the “hERG current change (%, negative = inhibition) at 10uM” value is -71%.
Next, `CC(=O)N1N=C(c2cccc(NS(C)(=O)=O)c2)CC1c1ccc2c(c1)OCO2` (centres unmarked): -59.2%; `CCc1nn(C(C)C(=O)NCCN2CCCCCC2)c(=O)c2cc3occc3n12` (centres unmarked): 6.27%; `Cc1ccccc1-c1cc2nc(C)c(Cl)c(=O)n2[nH]1`: -8.26%.
For `Cc1cccc(C(=O)Nc2cccc(C(=O)Nc3cc(C)ccn3)c2)c1`, the “hERG current change (%, negative = inhibition) at 10uM” value was determined as 7.29%.
As to `Cc1ccc(-n2ncc3c2CCCC3NC(=O)c2ocnc2C)cc1C` (centres unmarked), the “hERG current change (%, negative = inhibition) at 10uM” value was 1.26%.
Take `CCN1CCN(CCCNC(=O)C2c3ccccc3C(=O)N(c3ccc(OC)cc3)C2c2ccc(OC)cc2)CC1` (centres unmarked): the “hERG current change (%, negative = inhibition) at 10uM” value was 1.22%.
With `CCOc1cc(-c2nc3c(C)cccn3c2NCC2CCCO2)ccc1O.CNC.Cl` (centres unmarked), the “hERG current change (%, negative = inhibition) at 10uM” value is on record as -43.9%.
In the case of `CC(=O)Nc1cccc(NC(=O)c2cc([N+](=O)[O-])ccc2N2CCCCC2)c1`, the “hERG current change (%, negative = inhibition) at 10uM” value was -69.3%.
For `CCCCN(C)Cc1c(C)[nH]c2ccc(Cl)cc2c1=O`, the “hERG current change (%, negative = inhibition) at 10uM” value is on record as -55.3%.
Next, `Cc1ccc(SCCN2CCC(NC(=O)OCc3ccccc3)CCC2=O)cc1` (centres unmarked): -50.1%.
Next, `Cc1cc(C)n(C(C)CC(=O)Nc2ccc(-c3ccno3)cc2)n1` (centres unmarked): 1.47%.
